Screening data from PubChem.
Marburg entry inh: blocks Marburg virus binding to or entry into cells; Marburg virus pseudotyped entry inhibition, cell reporter; Potency, µM (top dose mostly 37.8 µM), most hits filed as inhibitors; hit rate 1.8% among 300,000; calls by dose curve; tested in HEK293 cells
FMDV antiviral: foot and mouth disease virus antiviral activity; FMDV antiviral cell-based qHTS; AID 1159524; hit rate 1.2% among 410,000; Potency, µM (top dose mostly 57.9 µM), most hits filed as inhibitors; calls by dose curve; tested in HEK293T cells; further: read-out not given here; nearly all actives have a fitted effect of over 45% in size
HCMV antiviral: human cytomegalovirus inhibition | activity change, negative = inhibition, % at 57.5 µM | HFF cells, HCMV-luciferase reporter, 72 h; hits give low values | hit rate 4.5% among 410,000 | AID 1259415; in the data active means activity change below about -60%; inconclusive means no clear call, values can overlap the other calls; inactive means above about -39%
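Steps: HFFs plated, 16 h 37C; compounds added; HCMV-luciferase added to MOI 1 PFU/cell; 72 h 37C; OneGlo reagent, 5 min room temperature; luminescence read, normalized to controls.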
Vaccinia mCherry: inhibitors of vaccinia virus infection (mCherry reporter signal); Vaccinia virus mCherry reporter infection, fluorescence; Potency, µM (top dose mostly 36.5 µM), hits mostly inhibitors; hit rate 0.63% among 310,000; AID 720579; calls by dose curve; tested in A549 cells; further: nearly all actives have a fitted effect of over 35% in size
VACV Venus inh: inhibitors of vaccinia virus (Venus reporter); Vaccinia virus Venus reporter expression, fluorescence; Potency, µM (highest dose often 36.5 µM), usual class: inhibitors; hit rate 0.46% among 330,000; AID 720580; calls by dose curve; tested in A549 cells; further: nearly all actives have a fitted effect of over 30% in size
LASV entry inh: inhibitors of Lassa virus binding or cell entry. Lassa virus pseudotype entry inhibition, cell reporter. AID 540256. hit rate 1.2% among 300,000. Potency, µM (titrated, usually from 37.9 µM), usual class: inhibitors; calls by dose curve; tested in HEK293 cells; further: nearly all actives have a fitted effect of over 50% in size
Large screens that a line does not name were inactive. Rows were chosen to be rich in hits. Some 6.5% of all compounds tested hit in one or more screens of this group.

COc1cc(/C=C/C=C2/CC/C(=C/C=C/c3ccc(O)c(OC)c3)C2=O)ccc1O	Marburg entry inh inconclusive, FMDV antiviral inconclusive, HCMV antiviral -99, LASV entry inh inconclusive
CCN1CCCC1CNC(=O)c1cnn(-c2nccc(-c3ccccc3OC)n2)c1-c1ccco1 (stereo not drawn)	none (no result: Marburg entry inh, HCMV antiviral, LASV entry inh)
O=C(NCCNc1cc(Cl)ccc1[N+](=O)[O-])c1ccco1	HCMV antiviral -75, LASV entry inh inconclusive
COc1cccc(/C=N/NC(=O)CNC(=O)/C=C\c2ccccc2)c1O	none (no result: Marburg entry inh, Vaccinia mCherry, VACV Venus inh, LASV entry inh)
Cc1ccc([C@H]2C[C@H](O)[C@@H](n3cc(-c4ccc(F)cc4)nn3)CN2CC2CCCCC2)cc1	LASV entry inh 28.1µM (no result: Marburg entry inh)
Cc1ccc(N/C(N)=N/c2nc(CSc3ccccn3)cc(=O)[nH]2)c(C)c1	FMDV antiviral inconclusive, HCMV antiviral -69, LASV entry inh inconclusive
Cc1cccc(N2CCN(C(=O)C(NS(=O)(=O)c3cccs3)c3ccccc3)CC2)c1C (stereo not drawn)	Vaccinia mCherry inconclusive, LASV entry inh 2.59µM
CN(Cc1ccccc1)C(=O)c1cc(-c2cccc(Cl)c2)on1	none
COc1ccc2cc([C@@H](C)C(=O)O)ccc2c1	FMDV antiviral 2.24µM (no result: Marburg entry inh, LASV entry inh)
Cc1cc(=O)[nH]c(-c2cccnc2)n1	Marburg entry inh inconclusive
O=[N+]([O-])c1cc(/C=N/O)ccc1SCc1ccccc1	HCMV antiviral -66 (no result: Vaccinia mCherry, VACV Venus inh)
O=C(NCc1ccccc1)C(c1ccc(Cl)cc1)N(C(=O)c1csnn1)C1CC1 (stereo not drawn)	HCMV antiviral -63.0
COc1cccc(CNC(=O)CCCCCNC(=O)N2CCn3c2nc2ccccc23)c1	none (no result: Marburg entry inh, Vaccinia mCherry, VACV Venus inh, LASV entry inh)
Nc1nc(N)c2cc(S(=O)(=O)c3ccc4ccccc4c3)ccc2n1	HCMV antiviral -82.0, Vaccinia mCherry inconclusive, VACV Venus inh inconclusive (no result: Marburg entry inh, LASV entry inh)
CCN(CC)S(=O)(=O)c1ccc(NC(=O)CC(NC(C)=O)c2ccccc2)cc1 (stereo not drawn)	HCMV antiviral -81
COCc1cc(=O)[nH]c(/N=C(\N)Nc2ccc(C)cc2C)n1	HCMV antiviral inconclusive, LASV entry inh inconclusive
CCOC(=O)c1c(NC(=O)COc2cccc3c2CCN(C)C3=O)sc2c1CCC2	Marburg entry inh inconclusive, FMDV antiviral inconclusive, HCMV antiviral -63, VACV Venus inh inconclusive, LASV entry inh inconclusive
COc1cccc(C(=O)Nc2cccc(-c3nnc(-c4ccco4)o3)c2)c1	Marburg entry inh inconclusive, FMDV antiviral 14µM, HCMV antiviral inconclusive, Vaccinia mCherry inconclusive, VACV Venus inh inconclusive, LASV entry inh inconclusive
Nc1ncnc(NC2CCS(=O)(=O)C2)c1[N+](=O)[O-] (stereo not drawn)	none
CC(NC(=O)Cn1ccsc1=N)C12CC3CC(CC(C3)C1)C2 (stereo not drawn)	Marburg entry inh 10µM, LASV entry inh inconclusive
CCc1ccc(N/C(N)=N/c2nc(CSc3ccccn3)cc(=O)[nH]2)cc1	Marburg entry inh inconclusive, FMDV antiviral inconclusive, HCMV antiviral -85, LASV entry inh inconclusive
O=C1[C@H]2[C@H]3[C@H](O)[C@H](O)C/C(=N\OCc4ccccc4)[C@@H]3CC[C@H]2C(=O)N1C[C@@H]1CCCO1	none (no result: FMDV antiviral, HCMV antiviral, Vaccinia mCherry, VACV Venus inh, LASV entry inh)
O=C(Nc1cccnc1)C12CC3CC(CC(C3)C1)C2	HCMV antiviral -64
C=CCn1c(C)cc(C(=O)COC(=O)c2cncc(Br)c2)c1C	none (no result: Marburg entry inh, Vaccinia mCherry, VACV Venus inh, LASV entry inh)
COc1ccc2c(c[n+](C)c3c4cc5c(cc4ccc23)OCO5)c1OC	Marburg entry inh 7.3µM, FMDV antiviral 10µM, Vaccinia mCherry inconclusive, VACV Venus inh inconclusive, LASV entry inh 4.11µM (no result: HCMV antiviral)
COc1ccccc1N(CC(=O)NCc1ccccc1)C(=O)CCC(=O)Nc1nccs1	LASV entry inh inconclusive
O=C(Nc1nc2ccccc2s1)c1c(F)cccc1Cl	LASV entry inh inconclusive
CCCCCCCCCCC[N+](C)(C)CC/C=C1/c2ccccc2Sc2ccc(Cl)cc21	FMDV antiviral inconclusive, Vaccinia mCherry inconclusive, VACV Venus inh 11µM (no result: Marburg entry inh, HCMV antiviral, LASV entry inh)
O=[N+]([O-])c1ccc(-c2cnc(NO)nc2)cc1	none
[O-]/[N+](=C\c1ccncc1)c1ccccc1	none
COc1ccc(-c2cc3nc(-c4ccccc4)cc(N4CCN(C(=O)c5ccoc5)CC4)n3n2)cc1	FMDV antiviral inconclusive (no result: Marburg entry inh, LASV entry inh)
Cc1c(NC(=O)c2cc(-c3cccc(O)c3)on2)c(=O)n(-c2ccccc2)n1C	Marburg entry inh inconclusive
COc1cc(/C=N/NC(=O)c2ccncc2)cc(OC)c1OC	none
COc1ccc(/C=N/NC(=O)CSCC(=O)Nc2ccccc2)cc1	none (no result: Marburg entry inh, Vaccinia mCherry, VACV Venus inh, LASV entry inh)
O=C(COC(=O)C12CC3CC(CC(Cl)(C3)C1)C2)Nc1ccccc1	none (no result: Marburg entry inh, Vaccinia mCherry, VACV Venus inh, LASV entry inh)
CN(C)S(=O)(=O)N1CCC(Oc2cccc(C(=O)NCCC3=CCCCC3)c2)CC1	Marburg entry inh inconclusive, FMDV antiviral inconclusive, HCMV antiviral inconclusive, VACV Venus inh inconclusive, LASV entry inh inconclusive
